Screening results from PubChem.
Shown are actives, neighbours in structure and some others; about 2.4% of the full set was active somewhere.
D2 antag: antagonists of human D2 dopamine receptor; AID 485344; actives 2% (n = 340,000); P14416; inhibition, % at 10 µM; HEK293 TREx D2 cells, calcium flux, dopamine EC80; in the data active means inhibition above about 30%; inactive means below that, where a call was filed; further: 0% is about no effect
Target sequence (P14416 whole entry, looked up): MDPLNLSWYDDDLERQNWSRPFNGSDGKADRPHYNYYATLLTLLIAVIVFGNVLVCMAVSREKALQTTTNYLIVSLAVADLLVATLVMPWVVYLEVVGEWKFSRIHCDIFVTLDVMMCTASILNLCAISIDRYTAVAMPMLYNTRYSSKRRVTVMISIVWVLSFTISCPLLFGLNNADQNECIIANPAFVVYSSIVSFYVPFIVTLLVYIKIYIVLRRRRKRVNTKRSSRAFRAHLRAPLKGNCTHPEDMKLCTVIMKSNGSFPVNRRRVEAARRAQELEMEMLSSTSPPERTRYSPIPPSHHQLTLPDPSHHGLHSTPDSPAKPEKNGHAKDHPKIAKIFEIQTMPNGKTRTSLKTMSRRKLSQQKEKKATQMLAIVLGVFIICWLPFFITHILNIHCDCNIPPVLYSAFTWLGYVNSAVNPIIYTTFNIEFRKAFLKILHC
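Compounds are added to dye-loaded, induced HEK293 T-REx cells coupled to calcium release via D2; after a 3 min kinetic read an EC80 dopamine stimulus is given and fluorescence is recorded for 3 more min.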
D2 ag-1: human D2 receptor agonism in beta-arrestin assay; actives 0.084% (n = 360,000); P14416; activation, % (concentration not given with the values); DiscoveRx PathHunter D2 beta-arrestin, luminescence, 90 min; 100% = 57 uM dopamine signal; AID 624465; in the data active means activation above about 40%; inconclusive means between about 15% and that limit
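Agonist mode: compounds alone added to overnight-plated D2 PathHunter cells for 90 min at 37 C, with 57 uM final dopamine (EC100) defining full response. Beta-arrestin recruitment detected by chemiluminescent reagent, read after 1 h at ambient temperature.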
D2 ag-2: activates the human D2 dopamine receptor; actives 0.53% (n = 340,000); P14416; HEK293 T-REx D2 cells, calcium flux agonist mode; activation, % at 2 µM; AID 485358;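 active means activation over 3 SD above normal in the single-dose calcium agonist read, cut at about 30% in these data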; further: 0% is about no effect
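Agonism is scored from calcium flux in a force-coupled, inducible HEK293 cell line expressing D2, read kinetically for 180 s after compound addition against dopamine controls.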
D2 PAM-1: potentiates the human D2 dopamine receptor allosterically; P14416; DiscoveRx D2 beta-arrestin cells, luminescence, 90 min; 100% = 57 uM dopamine signal; potentiation, % (concentration not given with the values); actives 0.23% (n = 360,000); AID 624464; in the data active means potentiation above about 50%; inconclusive means mostly about 30% to 49%
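D2 cells co-treated with compound plus 50 nM dopamine (EC20) for 90 min at 37 deg C to detect potentiation. Beta-arrestin recruitment was read as enzyme-fragment luminescence after 1 h at ambient temperature. Full response was set by 57 uM dopamine.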
D2 PAM-2: positively modulates the human D2 dopamine receptor allosterically | HEK293 T-REx D2, calcium flux, EC20 dopamine potentiation | potentiation, % at 10 µM | actives 0.34% (n = 340,000);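 active means potentiation over 3 SD above the plate norm, cut at about 30% in these data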; further: 0% is about no effect
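Calcium flux readout, no-wash dye, 1 read/s. Inducible HEK293 Trex D2 line, overnight 30 C. Compound alone 180 s (agonist flags), then EC20 dopamine, another 180 s to score potentiation.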
* marks the source's active call; other numbers are inactive results; ? = inconclusive; . = no result given; ! = repeats disagree.

SMILES	D2 antag	D2 ag-1	D2 ag-2	D2 PAM-1	D2 PAM-2
O=C1c2ccccc2C(O)N1Cc1cccs1 (stereo not drawn)	46.8*	-2.7	-0.1	-1.4	4.5
Cc1ccc([N+](=O)[O-])c(OCCCN2CCCCCC2)c1	70.9*	-3.9	-0.3	-18.4	-27.3
CN(CC(=O)Nc1cccc(F)c1)C(=O)c1ccc2c(c1)S(=O)(=O)N=C1CCCCCN12	-0.7	-5.1	1.5	-12.0	31.5*
Cc1ccc(-c2nc(CS(=O)(=O)CC(=O)NC(C)CCc3ccccc3)c(C)o2)cc1 (stereo not drawn)	.	.	0.8	.	7.2
CCN1C(=O)c2ccccc2S(=O)(=O)c2ccc(C(=O)NCc3ccccc3Cl)cc21	.	.	2.5	.	-6.0
Cc1ccccc1N1CCN(CCC(=O)Nc2ccc(F)cc2)CC1	78.1*	1.5	0.6	-73.9	-20.2
CC1CCc2c(sc(NC(=O)c3cc(-c4cccc(Cl)c4)on3)c2C(N)=O)C1 (stereo not drawn)	.	.	-0.3	.	-9.5
COc1cccc(CN2C(=O)C3(SCC(=O)N3c3cc(C)cc(C)c3)c3ccccc32)c1 (stereo not drawn)	.	.	-0.2	.	-1.3
COc1ccc(OC)c(N)c1	-20.9	1.8	-1.0	60.9*	-9.1
COc1ccc(NC(=O)Cn2c(=O)n(Cc3ccccc3)c(=O)c3oc4ccccc4c32)cc1Cl	.	.	1.0	.	1.6
CC1C/C(=N/O)C(C)CN1 (stereo not drawn)	6.3	1.7	1.7	9.4	31.0*
CC(=O)Nc1ccc(S(=O)(=O)N(C2=NCC(C)S2)c2ccccc2)cc1 (stereo not drawn)	50.7*	0.7	0.5	-43.5	-5.9
COc1ccccc1NC(=O)c1c(-c2ccc(C)cc2)nnc2ccccc12	.	.	-0.1	.	-0.7
COc1cc(-c2nc3ccccn3c2/N=C/c2cc(OC)c(OC)c(OC)c2)ccc1O	.	5.7	.	51.6*	.
O=C(c1cccs1)N1CCN(c2ncccn2)CC1	15.4	-1.6	0.2	2.2	-10.1
Cc1cc(C)n(C(=O)CNc2cccc(Cl)c2C)n1	-3.1	-0.8	-0.1	-22.9	-2.4
CNc1nc(C)nc(-n2nc(C)cc2C)n1	35.3*	-4.6	0.0	-3.4	-4.4
Cc1nc2ccc(S(=O)(=O)N(CC(=O)Nc3cccc(C)c3C)Cc3ccccc3)cc2s1	.	.	1.4	.	8.2
CCCCNC(=O)N1CCOCCOCCN(C(=O)NCCCC)CCOCCOCC1	32.3*	-1.1	2.7	4.7	.
Clc1ccc(-c2nnn3c2nc(N2CCCCC2)c2ccccc23)cc1	.	.	0.5	.	0.3
Cc1ccccc1NC(=O)c1oc2c(c1C)-c1nn(Cc3cccc(Cl)c3)cc1CC2	.	.	0.2	.	-5.5
CC(NC(=O)/C(C#N)=C/c1ccc(N2CCOCC2)cc1)c1ccccc1 (stereo not drawn)	2.5	-3.5	4.6	-6.2	32.2*
CN1CCN(CCCCOc2ccc(F)cc2)CC1	-8.2	-2.3	0.3	-10.3	9.5
c1ccc(N2CCN(CC3CCCCC3)CC2)cc1	68.2*	?	71.0*	-3.0	-19.5
CC(C)C(=O)Nc1ccc(N2CCCC2)c(Cl)c1	13.7	-1.3	1.0	-12.1	-4.8
SMILES	D2 antag	D2 ag-1	D2 ag-2	D2 PAM-1	D2 PAM-2
CN1CCCN(Cc2ccc(Cl)cc2Cl)CC1	34.6*	-2.1	-0.3	-30.5	-19.8
Cc1ccn(CCSCC(=O)O)n1	11.3	3.5	-0.5	7.5	-8.7
Cc1coc2c(C)c3oc(=O)c(CCC(=O)N4CCC(C(=O)NCCCC(=O)O)(c5ccccc5)CC4)c(C)c3cc12	-3.0	1.3	0.0	-7.5	41.4*
COc1cccc(C(=O)N2CCc3cc(OC)c(OC)cc3C2COc2ccc3c(C)cc(=O)oc3c2)c1 (stereo not drawn)	.	.	0.9	.	1.7
CCCn1c(Nc2cccc(OC)c2)nc2ccccc21	38.8*	2.9	-1.4	-5.3	3.8
COc1cccc(CN(C)C(=O)CNC(=O)c2cccs2)c1OC	37.6*	-7.0	1.3	0.5	-0.9
CC1Cc2ccccc2N1C(=O)CN1CCN(Cc2ccccc2)CC1 (stereo not drawn)	41.0*	-0.1	1.0	-13.8	-23.7
CCN(c1cccc(C)c1)S(=O)(=O)c1cc(Br)cc2c1N(C(C)=O)C(C)C2 (stereo not drawn)	.	.	-0.6	.	-2.9
COc1ccc(Br)cc1CNC(=O)c1cnc2sc(N3CCCCCC3)nn2c1=O	.	.	-0.8	.	-6.1
CC(=O)c1ccc(NC(=O)CNC2CCCCC2)cc1	8.8	-2.8	1.1	-6.8	-2.8
COc1ccc(Br)c2c1-c1nc(NC(=O)c3ccccc3SC)sc1C2	.	.	-0.6	.	-4.3
CCOC(=O)C1CCC(CN(Cc2ccc(Cl)cc2)S(=O)(=O)c2cc(Cl)cc(Cl)c2)CC1 (stereo not drawn)	.	.	-0.1	.	-4.0
CCCCOc1ccc(Cl)cc1CSc1nnc(CC)n1N	35.5*	1.5	1.2	8.8	.
FC(F)(F)c1nc(-c2ccncc2)ncc1-c1nnnn1-c1ccccc1	58.4*	0.1	-0.3	-6.8	26.0
CC(=O)Nc1ccc(C(=O)COC(=O)c2cccs2)c(F)c1	34.7*	-2.5	0.3	3.4	0.8
COc1ccc(CCNC(=O)c2cn(C)c3ccc(S(=O)(=O)N(C)C)cc3c2=O)cc1OC	.	.	0.1	.	7.3
CN(C)CCNC(=O)c1cccc(NS(=O)(=O)c2ccc(Cl)c(Cl)c2)c1	34.8*	-4.3	2.6	-29.6	-7.5
N#Cc1ccccc1NC(=O)COC(=O)COc1ccccc1[N+](=O)[O-]	-16.7	-0.1	0.1	-1.1	4.4
CCC(C)Sc1nc2c(c(=O)n1C)SC(C)C2 (stereo not drawn)	-4.1	-0.9	-0.7	0.6	52.3*
Cc1cc(/C=C2\SC(=Nc3ccc(F)cc3)NC2=O)c(C)n1-c1ccc(S(N)(=O)=O)cc1	38.4*	-1.7	2.1	-6.4	-0.4
CC1CCC(=O)N(CCSc2ccccc2)CC1 (stereo not drawn)	33.3*	-0.4	0.1	-17.4	-4.2
O=C(NCCS(=O)(=O)N1CCN(c2cccc(Cl)c2)CC1)C1CCCC1	-3.4	-2.6	0.4	-20.8	-2.3
O=C(OCn1nnc2ccccc2c1=O)c1ccco1	-12.3	-0.3	-0.1	-7.4	-6.3
COc1ccccc1C(=O)N(Cc1ccco1)Cc1ccccc1F	.	.	0.8	.	3.3
Cc1nn(CC(=O)NCCN2CCOCC2)c(=O)c2ccccc12	8.3	-4.2	-0.1	-7.0	1.4
